Source: PubChem BioAssay
The source made the active and inactive calls. Unless noted, no rule for the calls is given here.

Columns and labels:
[1] = compound effects on lung adenocarcinoma cell viability – A549, calcein-AM fluorescence, 48 h, basal, profiling panel (AID 1162); conditions: higher = more signal; also: test concentration not given here
[2] = compound effects on differentiated 3T3-L1 adipocyte viability – cell-based, 3T3-L1 adipocytes, calcein-AM fluorescence, 48 h, basal, profiling panel (AID 1163); conditions: 3T3-L1 adipocytes viability, higher = more signal; also: test concentration not given here
[3] = compound effects on hepatocellular carcinoma cell viability – HepG2, calcein-AM fluorescence, 48 h, basal, profiling panel (AID 1164); conditions: higher = more signal; also: test concentration not given here
[4] = compound effects on multiple myeloma cell viability – MM1S, calcein-AM fluorescence, 48 h, basal, profiling panel (AID 1165); conditions: higher = more signal; also: test concentration not given here
[5] = calcein-AM signal in unstimulated myeloma cells – cell-based, calcein-AM fluorescence, 48 h, PK04 Diversity Set, profiling panel (AID 1166); conditions: RPMI8226 myeloma viability, higher = more signal;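 also: cells grown under basal conditions without added stimulus; test concentration not given here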
[6] = JC-1 mitochondrial signal, unstimulated HepG2 cells – cell-based, JC-1 fluorescence, 24 h, 100 nL compound, profiling panel (AID 1167); conditions: HepG2 mitochondrial potential, higher = more signal; also: test concentration not given here
[7] = JC-1 mitochondrial signal, unstimulated adipocytes – cell-based, JC-1 fluorescence, 3T3-L1 adipocytes, 24 h, 100 nL compound, profiling panel (AID 1168); conditions: JC-1 mitochondrial fluorescence, higher = more signal, called active from +8 up or from −8 down; also: test concentration not given here
[8] = JC-1 mitochondrial signal, unstimulated myeloma cells – cell-based, JC-1 fluorescence, RPMI8226, 24 h, 100 nL compound, profiling panel (AID 1169); conditions: JC-1 mitochondrial potential fluorescence, higher = more signal; also: test concentration not given here
[9] = JC-1 mitochondrial signal, unstimulated MM1S myeloma – cell-based, JC-1 fluorescence, 24 h, 100 nL compound, profiling panel (AID 1170); conditions: MM1S mitochondrial potential, higher = more signal; also: test concentration not given here
[10] = resazurin metabolic signal in A549 cells – cell-based, resazurin fluorescence, 24 h, PK04 Diversity Set, profiling panel (AID 1171); conditions: A549 viability, higher = more signal, called active from +8 up or from −8 down; also: test concentration not given here
[11] = resazurin metabolic signal in HepG2 cells – cell-based, resazurin fluorescence, 24 h, PK04 Diversity Set, profiling panel (AID 1172); conditions: HepG2 viability, higher = more signal; also: test concentration not given here
[12] = budding yeast growth changes without added modifier – OD600, strain BY4716, 24 h, basal condition, primary screen (AID 1173); conditions: S. cerevisiae BY4716 growth, OD600, 24 h; higher = more signal, called active from +8 up or from −8 down
[13] = viability profiling in MM1S myeloma cells – cell-based, resazurin fluorescence, basal, 24 h, PK04 Diversity Set, profiling panel (AID 1174); conditions: higher = more signal, called active from +8 up or from −8 down; also: test concentration not given here
[14] = target: Dihydroorotate dehydrogenase (quinone), mitochondrial (Plasmodium falciparum (isolate 3D7)) (UniProt Q08210); experiment: inhibition of P. falciparum DHODH – biochemical, C-terminal His tag, absorbance 600 nm, primary screen (AID 1175); conditions: PfDHODH enzyme, DCIP absorbance 600 nm; higher = more signal, called active from +8 up or from −8 down;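 also: recombinant parasite enzyme with a five histidine tag at its C terminus; test concentration not given here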
[15] = inhibition of PAO1 biofilm formation – strain PAO1, LB-PBS medium, absorbance 600 nm, primary screen (AID 1176); also: test concentration not given here; conditions: P. aeruginosa PAO1 growth/biofilm, A600, 12 h; higher = more signal
[16] = growth modulation of vineyard yeast isolate – strain RM11-1a, OD600, basal, 24 h, primary screen (AID 1177);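 also: cultures grown under basal conditions with no added stressor; test concentration not given here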; conditions: S. cerevisiae RM11-1a growth, OD600, 24 h; higher = more signal, called active from +8 up or from −8 down
[17] = growth of efflux-deficient E. coli DRC39 – strain DRC39, OD650, 24 h, E. coli filamentation inducers, primary screen (AID 1178);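 also: growth measured as culture turbidity by optical density at 650 nm; test concentration not given here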; conditions: E. coli DRC39 acrAB, higher = more signal, called active from +8 up or from −8 down
[18] = growth of efflux-deficient E. coli DRC39 – strain DRC39, OD650, 48 h, E. coli filamentation inducers, primary screen (AID 1179);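 also: screen aims at cell division blockers that make cells filament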; conditions: E. coli DRC39 delta-acrAB growth, higher = more signal, called active from +8 up or from −8 down
[19] = viability profiling in RPMI8226 myeloma cells – cell-based, resazurin fluorescence, basal, 24 h, PK04 Diversity Set, profiling panel (AID 1180); conditions: higher = more signal;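 also: RPMI8826 multiple myeloma cell line at 5000 cells per well; test concentration not given here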
[20] = target: E3 ubiquitin-protein ligase XIAP (Homo sapiens) (UniProt P98170); experiment: small molecules binding XIAP protein – biophysical, small-molecule microarray, fluorescence 635 nm, primary screen (AID 1181); conditions: higher = more signal;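 also: score merges 667 nm emission and signal to noise over triplicate slides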
Chain of E3 ubiquitin-protein ligase XIAP (Homo sapiens) (P98170 whole entry, looked up): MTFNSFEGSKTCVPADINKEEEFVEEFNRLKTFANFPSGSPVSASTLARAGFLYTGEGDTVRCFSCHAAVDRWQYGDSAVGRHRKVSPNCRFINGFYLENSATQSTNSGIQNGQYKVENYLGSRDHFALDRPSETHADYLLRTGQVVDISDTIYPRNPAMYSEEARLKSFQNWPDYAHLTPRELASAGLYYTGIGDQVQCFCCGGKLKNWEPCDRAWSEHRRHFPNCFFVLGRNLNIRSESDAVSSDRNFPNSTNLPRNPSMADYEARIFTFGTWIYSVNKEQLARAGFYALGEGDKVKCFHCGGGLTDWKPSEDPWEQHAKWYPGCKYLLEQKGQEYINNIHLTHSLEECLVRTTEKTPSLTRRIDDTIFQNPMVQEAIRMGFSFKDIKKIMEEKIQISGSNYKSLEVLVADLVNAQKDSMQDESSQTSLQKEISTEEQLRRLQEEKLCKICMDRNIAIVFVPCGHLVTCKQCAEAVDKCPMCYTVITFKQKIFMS

Chain of Dihydroorotate dehydrogenase (quinone), mitochondrial (Plasmodium falciparum (isolate 3D7)) (Q08210 whole entry, looked up): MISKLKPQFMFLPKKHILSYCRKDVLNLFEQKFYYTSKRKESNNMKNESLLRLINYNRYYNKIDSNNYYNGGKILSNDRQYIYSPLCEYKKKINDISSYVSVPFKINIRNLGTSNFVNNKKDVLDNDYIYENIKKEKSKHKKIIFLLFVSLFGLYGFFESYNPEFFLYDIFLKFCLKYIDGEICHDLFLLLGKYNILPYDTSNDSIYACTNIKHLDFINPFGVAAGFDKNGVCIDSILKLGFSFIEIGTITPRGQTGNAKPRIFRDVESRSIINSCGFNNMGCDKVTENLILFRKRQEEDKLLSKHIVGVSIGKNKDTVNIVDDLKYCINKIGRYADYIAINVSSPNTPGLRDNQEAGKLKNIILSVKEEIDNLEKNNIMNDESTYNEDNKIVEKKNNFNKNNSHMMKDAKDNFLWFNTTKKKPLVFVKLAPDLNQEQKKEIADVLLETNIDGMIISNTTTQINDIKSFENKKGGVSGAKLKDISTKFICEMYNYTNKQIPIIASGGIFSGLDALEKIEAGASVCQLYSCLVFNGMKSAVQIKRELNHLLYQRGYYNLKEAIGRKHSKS

| Compound | z-score [1] | z-score [2] | z-score [3] | z-score [4] | z-score [5] | z-score [6] | z-score [7] | z-score [8] | z-score [9] | z-score [10] | z-score [11] | z-score [12] | z-score [13] | composite z-score [14] | z-score [15] | z-score [16] | z-score [17] | z-score [18] | z-score [19] | composite z-score [20] |
| --- | --- | --- | --- | --- | --- | --- | --- | --- | --- | --- | --- | --- | --- | --- | --- | --- | --- | --- | --- | --- |
| CCCCC(O)C1C=CC2C(=O)NC(=O)C2N1Nc1ccccn1 (stereo not given) | -0.795 | -0.291 | 1.18 | 0.106 | 0.0087 | -1.68 | -0.285 (inactive) | 0.617 | -0.00704 | -0.751 (inactive) | -1.32 | 0.932 (inactive) | -1.09 (inactive) | 0.487 (inactive) | 0.695 (inactive) | 0.369 (inactive) | -0.576 (inactive) | -0.529 (inactive) | -1.07 | 0.117 |
| COCCOC(=O)N1C(=O)[C@@]2(c3cc(C#CCNC(N)=O)ccc31)[C@H](C(=O)NC[C@H](O)c1ccccc1)[C@H]1C(=O)O[C@H](c3ccccc3)[C@H](c3ccccc3)N1[C@@H]2c1ccc(OCCO)cc1 | -0.877 | -0.116 | -1.07 | -0.286 | 0.995 | -1.61 | 0.213 (inactive) | 0.418 | -0.193 | 0.637 (inactive) | 0.774 | 2 (inactive) | -0.118 (inactive) | 1.14 (inactive) | 2.28 (inactive) | 2.87 (inactive) | -0.0238 (inactive) | -0.63 (inactive) | 0.381 | 0.135 |
| COC(=O)[C@@]1(Cc2ccccc2CN=[N+]=[N-])COC(c2ccc(OCCCO)cc2)=N1 | -1.19 | -0.19 | -0.891 | -3.53 | -0.691 | -2.15 | -0.428 (inactive) | -1.01 | 0.515 | -0.657 (inactive) | -0.639 | -5.02 (inactive) | -1.75 (inactive) | 0.37 (inactive) | 1.07 (inactive) | 0.593 (inactive) | 0.544 (inactive) | -0.74 (inactive) | -0.39 | -0.0582 |
| CC1CC/C=C\[C@H]2OC34C=CCN(c5ccc(Cl)cc5)C(=O)[C@H]3N(CCCO)C(=O)[C@]4(C)C2C(=O)O1 (stereo not given in full) | 0.606 | 0.208 | -0.865 | 1.04 | 0.338 | -0.713 | -0.887 (inactive) | -0.294 | 1.86 | -0.6 (inactive) | -1.08 | 1.44 (inactive) | -0.198 (inactive) | 1.44 (inactive) | -0.897 (inactive) | 0.941 (inactive) | -0.699 (inactive) | -0.801 (inactive) | -0.208 | -0.151 |
| C[C@@H](OCc1ccccc1)C1NC(=O)[C@@]23C(=O)N[C@@H](Cc4ccccc4)C2[C@H](C)[C@@]2(C)O[C@H]2C3/C=C/C/C=C\CNC(=O)[C@H](Cc2ccccc2)NC1=O (stereo not given in full) | 0.247 | 0.854 | 0.235 | -1.42 | -2.1 | 0.637 | -0.355 (inactive) | -0.497 | 0.546 | -0.792 (inactive) | -0.515 | -1.29 (inactive) | -0.614 (inactive) | -0.199 (inactive) | 0.0359 (inactive) | -0.658 (inactive) | 2.13 (inactive) | 0.5 (inactive) | -0.302 | -0.0565 |
| CCCCC(O)C1C=CC2C(=O)NC(=O)C2N1Nc1ccc(Cl)cc1Cl (stereo not given) | -1.99 | 0.266 | -2.39 | -1.55 | -2.27 | -2.38 | -0.831 (inactive) | -0.64 | 0.724 | -1.99 (inactive) | -2.57 | -16.6 (active) | -2.26 (inactive) | -0.2 (inactive) | 0.546 (inactive) | -5.12 (inactive) | -0.818 (inactive) | -1.31 (inactive) | -2.01 | -0.272 |
| CCN(CC)c1ccc(N2CC=CC34O[C@@H]5C=CCOC(=O)[C@@H]5[C@H]3C(=O)N(CCCO)[C@@H]4C2=O)cc1 (stereo not given in full) | -0.0867 | 1.85 | -0.244 | 1.8 | 0.28 | 0.432 | 0.604 (inactive) | 0.19 | 0.536 | -0.481 (inactive) | -0.527 | -0.746 (inactive) | 0.242 (inactive) | -1.47 (inactive) | 0.537 (inactive) | -0.049 (inactive) | 1.27 (inactive) | 0.715 (inactive) | 0.4 | 0.107 |
| C=CC[C@@]12N=C(c3ccc(OCCCO)cc3)O[C@@H]1c1ccccc1N(Cc1ccccc1)C2=O | -0.395 | 0.555 | -1.48 | -3.4 | -4.23 | 0.394 | 2.91 (inactive) | -1.25 | -0.934 | -1.1 (inactive) | 0.157 | -0.848 (inactive) | -2.58 (inactive) | -0.162 (inactive) | 0.469 (inactive) | 0.632 (inactive) | 1.48 (inactive) | 0.666 (inactive) | -2.37 | 0.322 |
| CC(=O)NCCCC[C@@H]1NC(=O)[C@@H]2C[C@H](C(=O)NCCCCCC[N+](C)(C)C)[C@H](c3ccc(O)cc3)N2C1=O | 0.131 | -0.348 | -0.611 | 0.258 | -0.539 | -1.33 | 0.164 (inactive) | 0.169 | -0.5 | -0.557 (inactive) | -0.793 | 0.857 (inactive) | -0.471 (inactive) | -1.24 (inactive) | -0.807 (inactive) | 0.0885 (inactive) | -0.241 (inactive) | -0.229 (inactive) | -0.854 | 0.123 |
